Results: PubChem BioAssay (Tox21)
Inconclusive results are not listed. The source made the active and inactive calls. Unless noted, calls follow the shape of the full dose curve.

Assays:
[1] = Nuclear factor erythroid 2-related factor 2/antioxidant responsive element (Nrf2/ARE) small molecule agonists: qHTS cell viability counter screen in human keratinocytes (AID 1919968; active = well fitted curve in the direction sought with a large enough effect in the repeat runs; an effect the other way counts as inactive or inconclusive; also: nearly all actives have a fitted effect of over 55% in size; also: potency is read from the fitted curve at half-maximal effect)
Procedure, shortened: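 HaCaT ARE reporter line, 1,500 cells/well; 5 h settle, 37 C/5% CO2; cpd in DMSO pinned; 23 h exposure; CellTiter-Fluor, 1 h; fluorescence.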

[2] = Nuclear factor erythroid 2-related factor 2/antioxidant responsive element (Nrf2/ARE) small molecule agonists: luciferase reporter gene qHTS assay in human keratinocytes (AID 1919969); also: nearly all actives have a fitted effect of over 35% in size; also: potency is read from the fitted curve at half-maximal effect
[3] = target: Gonadotropin-releasing hormone receptor (Homo sapiens) (UniProt P30968); experiment: Human gonadotropin-releasing hormone receptor (GnRHR) small molecule agonists, calcium flux assay in GnRHR-HEK293 cells (AID 1920063); also: nearly all actives have a fitted effect of over 35% in size
Chain of Gonadotropin-releasing hormone receptor (Homo sapiens) (P30968 whole entry, looked up): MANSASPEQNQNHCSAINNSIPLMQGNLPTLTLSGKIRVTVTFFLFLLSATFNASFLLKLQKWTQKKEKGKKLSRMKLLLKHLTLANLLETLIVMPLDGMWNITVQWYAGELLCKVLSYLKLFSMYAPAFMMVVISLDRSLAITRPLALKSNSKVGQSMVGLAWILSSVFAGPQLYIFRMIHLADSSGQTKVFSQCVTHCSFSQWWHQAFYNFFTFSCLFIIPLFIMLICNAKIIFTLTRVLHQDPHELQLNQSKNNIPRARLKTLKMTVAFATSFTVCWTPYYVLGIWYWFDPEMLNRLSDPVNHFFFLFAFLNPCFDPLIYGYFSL
Procedure, shortened: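 GnRHR-HEK293, 1500 cells/well, 18 h 37 C/5% CO2; Ca dye 1 h 37 C; cpd pinned (DMSO), agonist mode; kinetic FL 480/540, 3 min, 1 s reads; 15 conc, n=3.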

[4] = target: KiSS-1 receptor (Homo sapiens) (UniProt Q969F8); experiment: Human kisspeptin (KISS1R) small molecule agonists, calcium flux assay in KISS1R-HEK293 cells (AID 1920064; active = well fitted curve in the direction sought with a large enough effect in the repeat runs; an effect the other way counts as inactive or inconclusive)
Chain of KiSS-1 receptor (Homo sapiens) (Q969F8 whole entry, looked up): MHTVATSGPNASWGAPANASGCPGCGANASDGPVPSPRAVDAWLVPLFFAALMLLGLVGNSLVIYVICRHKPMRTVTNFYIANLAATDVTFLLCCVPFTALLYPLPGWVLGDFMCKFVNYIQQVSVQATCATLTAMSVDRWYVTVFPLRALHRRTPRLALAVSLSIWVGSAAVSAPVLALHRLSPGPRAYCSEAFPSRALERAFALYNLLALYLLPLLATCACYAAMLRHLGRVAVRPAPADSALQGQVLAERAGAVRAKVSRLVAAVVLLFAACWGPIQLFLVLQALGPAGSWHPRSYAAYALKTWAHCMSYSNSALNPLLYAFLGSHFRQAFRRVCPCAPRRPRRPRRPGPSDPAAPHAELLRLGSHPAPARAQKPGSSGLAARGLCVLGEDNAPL
Procedure, shortened: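 Stable human KISS1R HEK293 line; 18 h plating, 37 C/5% CO2; calcium dye 1 h 37 C; compound pin transfer; kinetic fluorescence Ex/Em 480/540, 3 min.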

[5] = G protein-coupled receptor (GPCR) small molecule agonists, calcium flux assay: HEK293 wild type cell line counter screen (AID 1920065)
Procedure, shortened: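 Kinetic fluorescence at Ex/Em 480/540, recorded every second over 3 min, served as the read-out after compound addition. Each compound was tested at 15 concentrations in triplicate on cells pre-loaded with calcium dye for 1 h.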

[6] = p53 small molecule agonists, cell-based qHTS assay with human liver microsomes (AID 1963577);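 also: p53 response element beta-lactamase reporter cells with liver microsomes plus NADPH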
Procedure, shortened: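 HLM-supplemented p53RE-bla reporter assay: 16 h compound exposure at 37 C, microsomes and NADPH each 0.5 mg/mL final, read by fluorescence intensity.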

[7] = p53 small molecule agonists, cell-based qHTS assay with rat liver microsomes (AID 1963578)
Procedure, shortened: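 Quantitative HTS of the Tox21 10K library: p53RE-bla cells, rat liver microsomes plus NADPH at 0.5 mg/mL final each, 16 h at 37 C, beta-lactamase fluorescence detection.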

[8] = p53 small molecule agonists, cell-based qHTS assay with human liver microsomes: qHTS cell viability counter screen (AID 1963579); also: nearly all actives have a fitted effect of over 45% in size; also: potency is read from the fitted curve at half-maximal effect
Procedure, shortened: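 Viability of p53RE-bla cells is measured as CellTiter-Glo luminescence following a 16 h, 37 C incubation with compound, liver microsomes from human donors and NADPH.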

[9] = p53 small molecule agonists, cell-based qHTS assay (AID 1963582; active = well fitted activation curve with a large enough effect in the signal ratio in the repeat runs, not every such curve was filed as active; the % refers to the signal ratio)
Procedure, shortened: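 Reporter line: p53RE-bla. Pre-incubation 5 h, 37 C, 5% CO2; compound (DMSO, pin tool) 16 h, 37 C; B/G FRET substrate 2 h RT; fluorescence intensity read.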

[10] = target: 5-hydroxytryptamine receptor 2A (Homo sapiens) (UniProt P28223); experiment: 5-hydroxytryptamine receptor 2A (HTR2A) small molecule antagonists, cell-based qHTS assay (AID 1963586); also: nearly all actives have a fitted effect of over 45% in size
Chain of 5-hydroxytryptamine receptor 2A (Homo sapiens) (P28223 whole entry, looked up): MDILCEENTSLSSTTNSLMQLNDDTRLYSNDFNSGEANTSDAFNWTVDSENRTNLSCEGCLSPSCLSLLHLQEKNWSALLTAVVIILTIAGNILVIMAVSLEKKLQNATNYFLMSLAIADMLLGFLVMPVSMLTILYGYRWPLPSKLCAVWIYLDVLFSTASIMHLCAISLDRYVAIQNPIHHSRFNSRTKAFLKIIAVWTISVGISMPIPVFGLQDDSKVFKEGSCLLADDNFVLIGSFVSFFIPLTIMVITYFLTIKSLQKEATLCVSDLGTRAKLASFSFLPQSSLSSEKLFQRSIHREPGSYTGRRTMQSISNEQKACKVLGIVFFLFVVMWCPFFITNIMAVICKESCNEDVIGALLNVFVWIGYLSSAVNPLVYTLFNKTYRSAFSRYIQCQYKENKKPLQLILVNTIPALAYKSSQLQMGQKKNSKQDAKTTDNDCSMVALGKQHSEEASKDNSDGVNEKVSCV
Procedure, shortened: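 Antagonist-mode intracellular calcium assay: DOI (4 nM) added after 5 min compound pre-incubation at room temperature to dye-loaded HTR2A-CHO cells. Fluorescence followed for 3 min, sampled every second.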

[11] = target: 5-hydroxytryptamine receptor 2A (Homo sapiens) (UniProt P28223); experiment: 5-hydroxytryptamine receptor 2A (HTR2A) small molecule agonists, cell-based qHTS assay (AID 1963587); also: nearly all actives have a fitted effect of over 30% in size
Procedure, shortened: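 CHO cells stably expressing human HTR2A, plated 18 h, loaded with calcium dye 1 h at 37 C. Agonist mode: compounds added and intracellular calcium fluorescence recorded kinetically for 2 min at 1 sec intervals.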

[12] = target: Muscarinic acetylcholine receptor M1 (Homo sapiens) (UniProt P11229); experiment: Cholinergic receptor muscarinic 1 (CHRM1) small molecule antagonists, cell-based qHTS assay (AID 1963588); also: nearly all actives have a fitted effect of over 40% in size; also: potency is read from the fitted curve at half-maximal effect
Chain of Muscarinic acetylcholine receptor M1 (Homo sapiens) (P11229 whole entry, looked up): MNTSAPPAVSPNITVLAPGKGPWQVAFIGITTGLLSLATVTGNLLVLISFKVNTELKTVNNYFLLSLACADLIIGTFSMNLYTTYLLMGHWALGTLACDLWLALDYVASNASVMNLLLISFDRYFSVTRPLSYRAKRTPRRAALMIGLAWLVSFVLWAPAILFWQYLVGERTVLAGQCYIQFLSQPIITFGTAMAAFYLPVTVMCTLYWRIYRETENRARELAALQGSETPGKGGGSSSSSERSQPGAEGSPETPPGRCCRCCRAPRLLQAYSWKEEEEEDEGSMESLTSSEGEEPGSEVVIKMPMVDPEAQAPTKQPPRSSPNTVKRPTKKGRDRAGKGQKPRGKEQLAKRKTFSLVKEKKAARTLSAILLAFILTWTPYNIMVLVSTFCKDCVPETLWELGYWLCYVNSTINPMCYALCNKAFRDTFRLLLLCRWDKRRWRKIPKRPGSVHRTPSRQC
Procedure, shortened: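 CHRM1-CHO calcium-flux assay, antagonist mode. Cells were seeded 18 h, dye-loaded 1 h at 37 C and given compound for 5 min at RT, then acetylcholine was added at 50nM. FDSS fluorescence was read 3 min; 15 concentrations, three runs.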

[13] = target: Muscarinic acetylcholine receptor M1 (Homo sapiens) (UniProt P11229); experiment: Cholinergic receptor muscarinic 1 (CHRM1) small molecule agonists, cell-based qHTS assay (AID 1963589); also: nearly all actives have a fitted effect of over 35% in size
Procedure, shortened: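 Human M1 in stable CHO line; 18 h plating, 1 h dye load 37 C; cpd added (agonist mode); Ca2+ fluorescence kinetic read, 1 s intervals; 15 conc, 3 runs.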

[14] = cAMP Responsive Elements (CRE) small molecule agonists, cell-based qHTS assay (AID 1963590)
Procedure, shortened: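 HEK 293T CRE-bla, 2,000 cells/well, 18 h preincubation 37 C/5% CO2; cpds (DMSO) pinned, 3 h; LiveBLAzer B/G FRET substrate, 2 h RT.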

[15] = cAMP Responsive Elements (CRE) small molecule antagonists, cell-based qHTS assay (AID 1963591; active = well fitted inhibition curve with a large enough effect in the signal ratio in the repeat runs, not every such curve was filed as active; the % refers to the signal ratio)
Procedure, shortened: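 Beta-lactamase reporter read by FRET substrate (LiveBLAzer B/G) after 2 h at room temperature. CRE-bla HEK293T cells had received compound plus 0.25 uM (final) NKH477 for 3 h at 37 °C.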

[16] = target: D(2) dopamine receptor (Homo sapiens) (UniProt P14416); experiment: Dopamine D2 receptor (DRD2) small molecule agonists, cell-based qHTS assay (AID 1963594); also: nearly all actives have a fitted effect of over 35% in size; also: potency is read from the fitted curve at half-maximal effect
Chain of D(2) dopamine receptor (Homo sapiens) (P14416 whole entry, looked up): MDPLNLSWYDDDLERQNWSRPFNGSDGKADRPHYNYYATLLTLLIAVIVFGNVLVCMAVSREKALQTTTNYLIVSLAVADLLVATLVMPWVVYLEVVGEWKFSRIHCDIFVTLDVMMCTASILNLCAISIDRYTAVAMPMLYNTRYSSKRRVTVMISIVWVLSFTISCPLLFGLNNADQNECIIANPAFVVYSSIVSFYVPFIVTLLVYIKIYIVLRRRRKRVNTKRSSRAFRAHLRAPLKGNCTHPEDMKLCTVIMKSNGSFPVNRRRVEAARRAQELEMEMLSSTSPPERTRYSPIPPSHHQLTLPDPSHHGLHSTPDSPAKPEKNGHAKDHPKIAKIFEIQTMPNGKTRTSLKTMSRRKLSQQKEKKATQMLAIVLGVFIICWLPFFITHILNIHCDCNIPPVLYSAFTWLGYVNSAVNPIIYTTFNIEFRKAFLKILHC
Procedure, shortened: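 HEK293 cells stably expressing human DRD2, pre-treated with PDE inhibitor Ro20-1724 (0.1 mM final) and compound 10 min at room temperature, then stimulated with NKH477 (200nM […]) for 30 min. cAMP read by HTRF (665/620 nm).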

[17] = target: D(2) dopamine receptor (Homo sapiens) (UniProt P14416); experiment: Dopamine D2 receptor (DRD2) small molecule antagonists, cell-based qHTS assay (AID 1963595; active = well fitted inhibition curve with a large enough effect in the signal ratio in the repeat runs, with a control signal flat; the % refers to the signal ratio)
Procedure, shortened: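 DRD2-HEK293; 0.1 mM Ro20-1724; cpd 10 min RT; NKH477 200 nM + quinpirole 12 nM, 30 min RT; HTRF cAMP (cAMP-d2/anti-cAMP cryptate), 665/620 nm ratio after 1 h.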

[18] = target: Beta-2 adrenergic receptor (Homo sapiens) (UniProt P07550); experiment: Adrenergic beta2 receptor (ADRB2) small molecule antagonists, cell-based qHTS assay (AID 1963592); also: series mostly up to about 92 µM; nearly all actives have a fitted effect of over 50% in size
Chain of Beta-2 adrenergic receptor (Homo sapiens) (P07550 whole entry, looked up): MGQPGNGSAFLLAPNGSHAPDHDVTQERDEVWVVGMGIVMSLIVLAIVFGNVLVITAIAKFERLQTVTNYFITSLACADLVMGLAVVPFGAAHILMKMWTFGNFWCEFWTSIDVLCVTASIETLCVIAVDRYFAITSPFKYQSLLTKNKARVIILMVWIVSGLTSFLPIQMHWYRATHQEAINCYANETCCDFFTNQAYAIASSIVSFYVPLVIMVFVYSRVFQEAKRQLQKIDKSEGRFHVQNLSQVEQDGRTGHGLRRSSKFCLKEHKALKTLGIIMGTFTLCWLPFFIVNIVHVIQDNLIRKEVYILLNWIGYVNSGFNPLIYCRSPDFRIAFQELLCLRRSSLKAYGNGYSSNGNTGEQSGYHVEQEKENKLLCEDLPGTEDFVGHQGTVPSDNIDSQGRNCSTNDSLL
Procedure, shortened: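 Cells (CHO, stable ADRB2 overexpression) incubated 18-20hr at 37C; compounds added from DMSO; agonist mix (1nM isoproterenol, 100uM IBMX, 25uM Ro-20-1724) added; 0.5hr RT; d2-cAMP and anti-cAMP-cryptate added; 1hr RT; 665/615 nm read.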

[19] = target: Beta-2 adrenergic receptor (Homo sapiens) (UniProt P07550); experiment: Adrenergic beta2 receptor (ADRB2) small molecule agonists, cell-based qHTS assay (AID 1963593);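 also: CHO cells stably overexpressing human ADRB2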
Procedure, shortened: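 CHO cells stably over-expressing ADRB2 were plated overnight at 37C, then dosed with compounds plus a stimulation mix containing 100uM IBMX and 25uM Ro-20-1724 for 0.5hr at room temperature. cAMP was measured by HTRF competition, 1hr.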

[20] = p53 small molecule agonists, cell-based qHTS assay with rat liver microsomes: qHTS cell viability counter screen (AID 1963580); also: nearly all actives have a fitted effect of over 45% in size
Procedure, shortened: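 Viability is assessed in parallel with the p53 reporter read: HCT-116 p53RE-bla cells receive compounds plus rat microsomes and NADPH (0.5 mg/mL final apiece), incubate 16 h at 37 C, and then CellTiter-Glo luminescence is recorded.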
% is scaled to controls: 0 for no effect and ±100 for the full control effect.

COc1cc2c(cc1OC)CN(C(=O)[C@H](C)N[C@@H](CCc1ccccc1)C(=O)O)[C@H](C(=O)O)C2
inactive: Potency [1] | Potency [2] | Potency [3] | outcome [4] | outcome [5] | Potency [6] | Potency [7] | Potency [8] | Potency [9] | Potency [10] | Potency [11] | Potency [12] | Potency [13] | Potency [14] | Potency [15] | Potency [16] | Potency [17]

OCCN(CCO)c1ccccc1
inactive: Potency [1] | Potency [2] | Potency [3] | outcome [4] | outcome [5] | Potency [6] | Potency [7] | Potency [8] | Potency [9] | Potency [10] | Potency [11] | Potency [12] | Potency [13] | Potency [14] | Potency [16] | Potency [17]

c1cnc2c(n1)CCCC2
inactive: Potency [1] | Potency [2] | Potency [3] | outcome [4] | outcome [5] | Potency [6] | Potency [7] | Potency [8] | Potency [9] | Potency [10] | Potency [11] | Potency [12] | Potency [13] | Potency [14] | Potency [15] | Potency [18] | Potency [19] | Potency [16] | Potency [17]

O=C(O)c1snc(Cl)c1Cl
active: Potency [2] 68.6 µM
inactive: Potency [1] | Potency [3] | outcome [4] | outcome [5] | Potency [6] | Potency [7] | Potency [8] | Potency [9] | Potency [10] | Potency [11] | Potency [12] | Potency [13] | Potency [14] | Potency [15] | Potency [18] | Potency [16] | Potency [17]

CCCCN1C=CN(C)C1
inactive: activity change, negative = cytotoxicity [1] 3.2% [at 19 µM] | activity, positive = activation [2] 5.6% [at 19 µM] | activity change [3] 1.08% [at 11.8 µM, active compounds read high] | activation [4] 2.8% [at 15.8 µM] | activation [5] 0.0752% [at 11.8 µM] | activation [6] -0.103% [at 13.5 µM] | activation [7] 0.456% [at 13.6 µM] | activity change, negative = cytotoxicity [8] -6.5% [at 13.5 µM] | activation [9] -0.772% [at 13.5 µM] | activity, negative = inhibition [10] -10.9% [at 12.7 µM] | activation [11] 7.66% [at 15.9 µM] | activity, negative = inhibition [12] 0.644% [at 12.6 µM] | activation [13] 4.26% [at 15.8 µM] | activation [14] -0.578% [at 19 µM] | activity change, negative = inhibition [15] -0.722% [at 18.9 µM] | activity change, negative = inhibition [18] 3.2% [at 19 µM] | activation [16] 0.42% [at 19 µM] | activity change, negative = inhibition [17] 2.35% [at 18.9 µM]

CC1CC(C)C(=O)C1=O (stereo unspecified)
inactive: Potency [1] | Potency [2] | Potency [3] | outcome [4] | outcome [5] | Potency [6] | Potency [7] | Potency [8] | Potency [9] | Potency [10] | Potency [11] | Potency [12] | Potency [13] | Potency [14] | Potency [18] | Potency [16]

CC(CC1c2ccccc2CCc2ccccc21)CN(C)C (stereo unspecified)
inactive: Potency [1] | Potency [2] | Potency [3] | outcome [4] | outcome [5] | Potency [6] | Potency [7] | Potency [8] | Potency [20] | Potency [11] | Potency [13] | Potency [14] | Potency [15] | Potency [16]
active: Potency [12] 0.0365 µM

CCCCCCCCOc1ccc(C(=O)O)cc1
active: Potency [2] 60.4 µM
inactive: Potency [1] | Potency [3] | outcome [4] | outcome [5] | Potency [6] | Potency [7] | Potency [8] | Potency [20] | Potency [11] | Potency [12] | Potency [13] | Potency [15] | Potency [18] | Potency [19] | Potency [16] | Potency [17]

CC(C)(C)OC(=O)c1ccccc1C(=O)O
inactive: Potency [1] | Potency [2] | Potency [3] | outcome [4] | outcome [5] | Potency [6] | Potency [7] | Potency [8] | Potency [9] | Potency [10] | Potency [11] | Potency [12] | Potency [13] | Potency [14] | Potency [15] | Potency [18] | Potency [17]

CN1CCN(Cc2cc(-c3ccc4[nH]c(=O)oc4c3)co2)[C@@H](c2ccc(F)cc2)C1
inactive: Potency [3] | outcome [4] | outcome [5] | Potency [6] | Potency [7] | Potency [8] | Potency [20] | Potency [10] | Potency [13] | Potency [18] | Potency [19]
active: Potency [1] 26.3 µM | Potency [2] 13.2 µM

CC(CCc1ccccc1)NCC(O)c1ccc(O)c(C(N)=O)c1 (stereo unspecified)
inactive: Potency [1] | Potency [2] | Potency [3] | outcome [4] | outcome [5] | Potency [6] | Potency [7] | Potency [8] | Potency [20] | Potency [14] | Potency [15] | Potency [17]
active: Potency [16] 3.31 µM

COc1c(C)c2c(c(O)c1C/C=C(\C)CCC(=O)O)C(=O)OC2
inactive: Potency [1] | Potency [2] | Potency [3] | outcome [4] | outcome [5] | Potency [6] | Potency [7] | Potency [8] | Potency [20] | Potency [18] | Potency [19] | Potency [16] | Potency [17]

O=C(O)c1cccc(C(=O)O)n1
inactive: Potency [1] | Potency [2] | Potency [3] | outcome [4] | outcome [5] | Potency [6] | Potency [7] | Potency [8] | Potency [9] | Potency [10] | Potency [11] | Potency [13] | Potency [15] | Potency [18] | Potency [17]

CCC(=O)O[C@]1(C(=O)COC)[C@@H](C)C[C@H]2[C@@H]3CCC4=CC(=O)C=C[C@]4(C)C3(F)[C@@H](O)C[C@@]21C (stereo partly specified)
inactive: Potency [1] | Potency [2] | Potency [3] | outcome [4] | outcome [5] | Potency [6] | Potency [7] | Potency [8] | Potency [9] | Potency [11] | Potency [12] | Potency [18] | Potency [17]

CCCCCCCCCC#N
inactive: Potency [1] | Potency [3] | outcome [4] | outcome [5] | Potency [6] | Potency [7] | Potency [9] | Potency [10] | Potency [11] | Potency [12] | Potency [14] | Potency [15] | Potency [18] | Potency [16]
active: Potency [2] 68.2 µM | Potency [8] 11.4 µM
